The values below come from PubChem BioAssay AID1851 (National Center for Advancing Translational Sciences (NCATS), 2009).

Screen size: about 16,000 compounds; about 5,700 (36%) were called active. Another 24% or so got no clear call; they are omitted. Some of the results follow. Unmarked numbers belong to inactive results. Calls come from the whole dose curve; as a rule, active = well fitted curve in the direction sought with a large enough effect; inconclusive = small, poorly fitted or top-dose-only effect, or effect the other way; inactive = no such curve, though single readings can be large or run the other way.
% is set by controls: 0 for no effect and ±100 for the full control effect.

Cytochrome P450 1A2 (Homo sapiens), sequence (P05177 whole entry, looked up): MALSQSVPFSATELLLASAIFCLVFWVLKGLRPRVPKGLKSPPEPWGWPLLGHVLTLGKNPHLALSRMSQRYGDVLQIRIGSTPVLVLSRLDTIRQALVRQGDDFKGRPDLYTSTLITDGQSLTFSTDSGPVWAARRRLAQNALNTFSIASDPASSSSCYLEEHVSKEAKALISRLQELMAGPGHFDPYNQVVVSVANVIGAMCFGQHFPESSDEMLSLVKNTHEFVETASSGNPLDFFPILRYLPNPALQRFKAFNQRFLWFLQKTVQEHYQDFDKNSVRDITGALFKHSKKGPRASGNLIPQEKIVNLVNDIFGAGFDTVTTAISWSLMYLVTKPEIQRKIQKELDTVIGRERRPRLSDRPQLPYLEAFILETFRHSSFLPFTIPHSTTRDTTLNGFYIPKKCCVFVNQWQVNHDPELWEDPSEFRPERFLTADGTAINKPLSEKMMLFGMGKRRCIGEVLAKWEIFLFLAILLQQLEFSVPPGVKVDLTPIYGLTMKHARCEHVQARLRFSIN

This assay has as its target Cytochrome P450 1A2 (Homo sapiens) (UniProt P05177). Put plainly: Cytochrome panel assay with activity outcomes. Conditions: recombinant CYP, pro-luciferin dealkylation, luminescence, p450-cyp1a2; series mostly up to 57.1 µM; activity, negative = inhibition: at the top concentration.
With `Nc1nc(Sc2ccc([N+](=O)[O-])c3nonc23)c2[nH]cnc2n1`, the activity, negative = inhibition was -26.1% [at 2.29 µM].
Still for that read-out and setting: the result for `C[C@@]1(C(NC(=O)c2ccc(-c3ccccc3)cc2)c2ccc(Cl)cc2)C[C@H]1C1CCCCC1` (some centres not stated) reads -17.1%.
The term AC50 denotes the concentration giving half of the maximal activity seen. Consider `N#CC(CC(=O)O)=C(c1ccccc1)c1ccccc1`, for which the activity, negative = inhibition is -14.5% [at 2.29 µM].
Regarding `Nc1ccc(N(c2ccccc2)c2ccc(N)cc2)cc1`, the AC50 was 17.8 µM (active).
In the case of `CCOC(=O)N1CCN(S(=O)(=O)Cc2ccccc2)CC1`, the “activity, negative = inhibition” value is -29.3%.
As to `CCOC(=O)c1c(NC(=O)C2C3CCC(O3)C2C(=O)O)sc(C)c1-c1ccc(C)cc1` (configuration not stated), the “activity, negative = inhibition” value is 9.59%.
For the molecule `CC(=C/c1ccccc1)/C=N/n1cnnc1`, the AC50 was 2 µM (active).
In the case of `O=C(O)C(Cc1cccs1)C(=O)O`, the activity, negative = inhibition was -2.09% [at 2.29 µM].
Take `CCc1nn(C)c(-c2n[nH]c(=S)n2N)c1Cl`: the “activity, negative = inhibition” value was -0.733%.
The same measure, in the same setting: next, `CCN1C(=O)[C@@H]2[C@H]3C(=CC[C@H]2C1=O)C(=O)[C@H]1OC1[C@H]3O` (some centres not stated): -3.23% [at 11.4 µM]; `Nc1nc(Cl)cc(NCCO)n1`: -22.6% [at 11.4 µM].
For `O=C(O)[C@@H]1C[C@@H](C(=O)O)N1`, the AC50 was 31.6 µM (active).
For the molecule `COc1ccc2c(C)cc(N3CCOCC3)nc2c1`, the AC50 is 2.51 µM (active).
Turning to `COc1ccc(CO/N=C/c2c(C)[nH]c(=O)[nH]c2=O)cc1`, the AC50 was 22.4 µM (active).
For `CCCC/C=C/C(NC(=O)c1ccco1)c1ccccc1` (configuration not stated), the concentration at half-maximal activity (AC50) was 5.01 µM (active).
Turning to `Cn1cnc([N+](=O)[O-])c1SCC(=O)O`, the activity, negative = inhibition is -9.68% [at 11.4 µM].
As for `CCOc1ccc(-c2nnc3n2N=C(c2ccc(OC)cc2)CS3)cc1`, the AC50 was 3.55 µM (active).
In the case of `CC1CSc2nc3sc4c(c3c(=O)n21)CCCC4` (configuration not stated), the AC50 was 3.55 µM (active).
With `C=CCN(CC=C)C(=S)NC(=O)c1ccc(OC)c(Br)c1`, the AC50 is 0.562 µM (active).
Consider `Nc1nc(=O)c2[nH]cnc2n1O`, for which the activity, negative = inhibition is -12.4% [at 11.4 µM].
With `Cn1c(N)c(C(=O)CSc2ccc3c(c2)OCCO3)c(=O)n(C)c1=O`, the AC50 is 15.8 µM (active).
Regarding `Cc1cccc(NC(=O)c2cc(N3C(=O)CCC3=O)ccc2Cl)n1`, the “activity, negative = inhibition” value was -29.7%.
For the molecule `CN1CCN(C(=O)C(C(=O)c2ccc(F)cc2)n2ccccc2=O)CC1` (configuration not stated), the “activity, negative = inhibition” value was -0.425%.
For `COCCn1c(=O)cnc2cnc(Nc3cccc(OC)c3)nc21`, the AC50 was 0.794 µM (active).
With `COc1ccc(-c2nc(-c3ccccc3)c(-c3cc([N+](=O)[O-])ccc3C)[nH]2)cc1O`, the AC50 was 14.1 µM (active).
Turning to `O=C1C2=CC[C@@H]3C(=O)N(c4ccc(F)cc4F)C(=O)[C@H]3[C@H]2[C@H](O)[C@H]2O[C@H]12`, the activity, negative = inhibition was -3.38% [at 11.4 µM].
Regarding `O=C(c1cc(C(F)(F)F)cc(C(F)(F)F)c1)N1CCC2(CCN(Cc3ccccc3)CC2)CC1`, the “activity, negative = inhibition” value is -8.02%.
